Compound activity as filed in PubChem BioAssay.
NPC1 prom act – qHTS Assay for NPC1 Promoter Activators; 320,000 tested, 2.4% active; Huh7 NPC1 promoter luciferase reporter, 24 h; Potency, µM (titrated, usually from 9.22 µM), for inactives: top-dose activation, actives largely listed as activators; also: % of control where 0% means no effect; nearly all actives have a fitted effect of over 60% in size
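Huh7 reporter cells (NPC1 promoter driving luciferase) are dosed with compound for 24 h at 37 °C, 5% CO2; luciferase detection reagent is then added and luminescence measured after 10 min at ambient temperature.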
SMN2 splice enh – qHTS Assay for Enhancers of SMN2 Splice Variant Expression; HEK293 SMN2-luciferase splicing reporter, luminescence, 30-36 h; Potency, µM (titrated, usually from 46.1 µM), for inactives: top-dose activity change, positive = activation, hits mostly activators; 210,000 tested, 2.8% active; AID 1458, 2008; also: % of control where 0% means no effect; nearly all actives have a fitted effect of over 55% in size
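qHTS luciferase splicing reporter: luminescence rises when SMN2 exon 7 is included in transfected HEK293 cells. Compound exposure lasted 30-36 h at 37C, with 4.5 mM final sodium butyrate as control, followed by a ONE-Glo read.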
FLuc counter – qHTS profiling assay for firefly luciferase inhibitor/activator using purifed enzyme and Km concentrations of substrates (counterscreen for miR-21 project). Potency, µM (series often up to 57.5 µM), for the others: top-dose activity change, negative = inhibition, most hits filed as inhibitors. Luciferin 4-monooxygenase (Photinus pyralis), P08659. purified FLuc, Km substrates, luminescence inhibition. 360,000 tested, 6.9% active;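 also: plate controls were vehicle for no effect and reference inhibitor for full effect; nearly all actives have a fitted effect of over 55% in size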
Target sequence (P08659 whole entry, looked up): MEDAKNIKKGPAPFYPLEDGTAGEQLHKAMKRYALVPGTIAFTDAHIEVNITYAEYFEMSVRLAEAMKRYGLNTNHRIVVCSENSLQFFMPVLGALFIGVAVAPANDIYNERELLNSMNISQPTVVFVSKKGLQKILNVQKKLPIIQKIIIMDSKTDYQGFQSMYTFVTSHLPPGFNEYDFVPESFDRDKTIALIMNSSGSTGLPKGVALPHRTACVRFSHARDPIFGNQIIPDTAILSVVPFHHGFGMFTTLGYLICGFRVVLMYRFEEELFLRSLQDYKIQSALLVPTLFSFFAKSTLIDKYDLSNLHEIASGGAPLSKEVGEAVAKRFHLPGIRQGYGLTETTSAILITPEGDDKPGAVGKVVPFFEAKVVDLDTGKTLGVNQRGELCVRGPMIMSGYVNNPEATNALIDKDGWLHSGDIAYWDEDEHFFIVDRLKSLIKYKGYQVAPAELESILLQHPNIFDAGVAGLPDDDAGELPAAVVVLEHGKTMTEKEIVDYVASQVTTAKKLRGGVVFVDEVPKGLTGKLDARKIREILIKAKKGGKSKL
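Biochemical qHTS of compounds, final roughly 60 µM downward over six points, against 10 nM purified firefly luciferase using Km concentrations of substrates (10 uM D-luciferin, 10 uM ATP) in Tris acetate pH 7.5 buffer; luminescence output.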
ELG1 DNA repair – qHTS screen for small molecules that inhibit ELG1-dependent DNA repair in human embryonic kidney (HEK293T) cells expressing luciferase-tagged ELG1. 330,000 tested, 2.3% active. AID 504467, 2011. HEK293T ELG1-luciferase reporter, luminescence, 16 h; DNA damage induced by 5-fluorouridine. Potency, µM (highest dose often 46.1 µM), without a hit: at the highest dose activity change, negative = inhibition, actives largely listed as inhibitors; also: % is scaled to controls: 0 for no effect and ±100 for the full control effect; nearly all actives have a fitted effect of over 55% in size
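Quantitative HTS, concentration-response format. 2,000 cells/well co-treated with 5-fluorouridine and compound, 16 hr in 5% CO2 at 37 °C; ONE-Glo luminescence read after 30 min.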
ELG1 genotoxic – qHTS screen for small molecules that induce genotoxicity in human embryonic kidney (HEK293T) cells expressing luciferase-tagged ELG1 | HEK293T ELG1-luciferase reporter, luminescence, 16 h | Potency, µM (titrated, usually from 46 µM), without a hit: at the top dose activity change, positive = activation, actives largely listed as activators | 330,000 tested, 1.3% active | AID 504466, 2011; also: % of control where 0% means no effect; nearly all actives have a fitted effect of over 60% in size
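Screening used a luciferase reporter fused to human ELG1 in HEK293T cells. Luminescence was read on a CCD plate imager after 16 hr exposure and 30 min ONE-Glo incubation.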
Rab9 prom act – qHTS Assay for Rab9 Promoter Activators; 320,000 tested, 2.8% active; Huh7 Rab9 promoter-luciferase reporter, luminescence, 24 h; AID 485297, 2010; Potency, µM (titrated, usually from 9.22 µM), inactives show at the highest dose activation, negative = inhibition, hits mostly activators; also: % of control where 0% means no effect; nearly all actives have a fitted effect of over 60% in size
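Quantitative HTS format; Huh7 Rab9-luciferase reporter cells (1500/well) receive compound 2 h post-plating, incubate 24 h at 37 °C, then get luciferase reagent for 10 min before luminescence reading.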
An asterisk follows results filed as active; ? = inconclusive; nt = no result shown; [ ] = another dose, or the depositor's remark. Shown are actives, neighbours in structure and some others; about 9.4% of the full set was active somewhere. Calls follow the shape of the dose curve; as a rule, active = well fitted curve in the direction sought with a large enough effect; inconclusive = small, poorly fitted or top-dose-only effect, or another doubt; inactive = no such curve, though single readings can be large; an effect the other way counts as inactive or inconclusive. Potency is read from the fitted curve at half-maximal effect.

SMILES	NPC1 prom act	SMN2 splice enh	FLuc counter	ELG1 DNA repair	ELG1 genotoxic	Rab9 prom act
Cc1cc(NC(=O)c2nn3cccnc3c2Cl)no1	1.8µM*	10µM*	11µM*	?	?	1.4µM*
O=C(CSc1nc(O)c(Cc2ccccc2)c(=O)[nH]1)Nc1nnc(SCc2ccccc2)s1	-5%	nt	11µM*	-6%	2%	11%
COc1ccc(-c2c/c(=N\c3nc(-c4ccccc4)c(C)s3)c3ccccc3o2)cc1O	-14%	-19%	3%	?	16%	-18%
COc1ccc(CNC(=O)c2ccc(N3CCCC3)c(NC(=O)NCc3ccc(F)cc3)c2)cc1	nt	nt	-15%	nt	nt	nt
CSc1ccc(/C=C/C(=O)N2CCCN(C)CC2)cc1	9%	-6%	-4%	?	15%	24%
CCCC(=O)Nc1ccc(C(=O)COC(=O)C2=COCCO2)cc1	1%	nt	?	23%	4%	22%
COc1ccc(CCNC(=O)c2ccc(Nc3nc4ccccc4n4nnnc34)cc2)cc1OC	nt	5%	-3%	nt	nt	nt
Cc1nn(-c2cccc(Cl)c2)c2nc(-c3cccnc3)cc(C(F)(F)F)c12	nt	7%	-1%	nt	nt	nt
C[C@@H](CNC1CCCCC1)OC(=O)c1ccccc1	nt	-16%[20.6 µM]	nt	nt	nt	nt
O=C(CC1Nc2ccccc2NC1=O)NCCc1ccccc1 (stereo unspecified)	-1%	-8%	-2%	-3%	-3%	-2%
Cc1cccc(NC(=O)C(c2ccccc2)N2Cc3ccccc3C2=O)c1C (stereo unspecified)	nt	nt	3%	nt	nt	nt
Cc1c(/C(O)=C2\C(=O)C(=O)N(CCN(C)C)C2c2cccs2)cnn1-c1ccccc1 (stereo unspecified)	2.5µM*	-19%	?	2%	-1%	4.5µM*
Fc1ccc2nc(Nc3nc4c(F)cc(F)cc4s3)sc2c1	?	nt	8.5µM*	?	1%	22%
CCNC(=O)c1sc2cc(C)ccc2c1Cl	?	30%	11µM*	?	?	3.2µM*
O=C(Nc1cc(Cl)ccc1N1CCOCC1)c1ccc(F)c(S(=O)(=O)N2CCOCC2)c1	8%	nt	1%	?	-6%	1%
O=C(/C=C/c1ccc(Cl)cc1Cl)Nc1ccc(CN2CCOCC2)cc1	-8%	-77%	7.6µM*	?	9%	-22%
COc1ccc(CCNC(=O)c2cccc(-n3cnc4cccnc43)c2C)cc1OC	nt	nt	-6%	nt	nt	nt
CC(C)CN(/C=N/c1sc2c(c1C#N)CCCCC2)CC(C)C	5%	-11%	-12%	3%	2%	16%
CC(C)C(NC(=O)OCc1ccccc1)C(=O)OCC(=O)N1CCCCC1 (stereo unspecified)	29%	?	17µM*	?	21µM*	?
Cn1c(NC(=O)/C=C/c2ccccc2)cc(=O)n(C)c1=O	16%	7.9µM*	21µM*	?	?	?
Nc1c(-c2cccc(Cl)c2)cnc2c(-c3ccccc3)cnn12	1.3µM*	nt	4.3µM*	?	?	?
O=C(NCC1COc2ccccc2O1)c1ccccc1 (stereo unspecified)	4µM*	13µM*	12µM*	?	?	4.5µM*
COc1ccccc1C(=O)Nc1nc2ccccc2s1	2.2µM*	nt	0.11µM*	?	?	?
CCc1ccc(CN(C(=O)c2cc3ccccc3oc2=O)C2CCS(=O)(=O)C2)cc1 (stereo unspecified)	2.8µM*	18µM*	19µM*	?	?	4µM*
O=C1N=C(N2CCCCC2)S/C1=C\c1cn[nH]c1-c1ccccc1	21%	?	7.6µM*	-10%	-1%	15%
SMILES	NPC1 prom act	SMN2 splice enh	FLuc counter	ELG1 DNA repair	ELG1 genotoxic	Rab9 prom act
O=C(CSc1nncs1)Nc1ccc(N2CCCCC2)cc1	18%	nt	13µM*	?	4%	21%
Brc1ccc(Cn2c(-c3ccc(Br)o3)nc3ccccc32)o1	13%	19%	19µM*	28%	5%	11%
Cc1ccc(Cl)cc1NC(=O)CSc1nc2ccccc2c2nc(-c3ccccc3)nn12	nt	nt	-5%	nt	nt	nt
Cc1ccn2cc(-c3cccc(NC(=O)CCC(=O)O)c3)nc2c1	-6%	nt	0.85µM*	?	10%	-5%
CCN(C(=O)c1cc2c(s1)-c1ccccc1OC2)c1cc(Cl)ccc1OC	nt	-59%	4%	nt	nt	nt
O=C(Nc1ccc(Cl)c(Cl)c1)c1cc(S(=O)(=O)N2CCN(c3cccc(Cl)c3)CC2)ccc1F	nt	nt	-9%	nt	nt	nt
Cc1cccc(NC(=O)/C(C#N)=C/c2cccc([N+](=O)[O-])c2)n1	0%	nt	?	2%	-1%	-3%
COC(=O)[C@H](Cc1ccccc1)NC(=O)NCc1ccc(C)cc1	4%	nt	21µM*	13%	0%	-7%
CC(Sc1nnc(Nc2ccccc2)s1)C(=O)Nc1nc(-c2ccccc2)cs1 (stereo unspecified)	-2%	4µM*	-5%	-15%	-8%	1%
Cc1cnc(SCc2ccc(Cl)cc2Cl)[nH]c1=O	-1%	nt	21µM*	7%	8%	-3%
Cc1ccc2c(c1)[C@H]1[C@H](CO2)[C@H](c2ccccc2)[C@]2(C)C(=O)Nc3cc(F)ccc3C(=O)N12	nt	nt	nt	?	0%	nt
CCc1ccc(C(=O)c2cn(CC(=O)Nc3ccc(C)c(C)c3)c3ccccc3c2=O)cc1	nt	5%	-7%	nt	nt	nt
COc1ccc(CCNC(=O)Cc2c(C)c3cc4c(C)coc4cc3oc2=O)cc1OC	nt	8%	-1%	nt	nt	nt
Cc1ccc(OCC(=O)NNC(=S)NC(=O)C(C)(C)C)c(Br)c1	1%	-47%	27µM*	0%	4%	5%
COc1ccccc1CNC(=O)C1CCC(CNS(=O)(=O)c2ccc3c(c2)CCCC(=O)N3)CC1 (stereo unspecified)	nt	nt	6%	nt	nt	nt
CN(C)c1oc(-c2ccc(OCc3ccccc3)cc2)nc1C#N	17%	?	?	?	16µM*	6%
COc1ccc2c(c1OC)C(=O)N1c3ccccc3SC21 (stereo unspecified)	2.5µM*	11µM*	2.4µM*	?	?	2.8µM*
CN(C)c1ccc(/C=N/NC(=O)CN(c2cccc(Cl)c2)S(C)(=O)=O)cc1Br	1%	-13%	?	21µM*	-10%	-8%
N#Cc1c(-n2cccc2/C=N/O)sc2c1CCCC2	0%	-22%	6%	-1%	-2%	-9%
Cc1ccc(CSc2ccc(-c3ccc4c(c3)OCO4)nn2)cc1	3%	26%	-17%	?	7%	15%
O=C(OCC1CO1)C1CCCCC1C(=O)OCC1CO1 (stereo unspecified)	nt	-5%	nt	nt	nt	nt
